Only some compounds are listed: those with a hit (about 19% of all), similar ones and a draw of the others.
HT1080-NT tox = kills 2HG-producing HT-1080-NT fibrosarcoma cells | HT-1080-NT fibrosarcoma viability, CellTiter-Glo ATP luminescence, 48 h | 1.6% of 360,000 active | Potency, µM (titrated, usually from 46.1 µM), inactives show at the highest dose activity, negative = less viability, actives largely listed as cytotoxic;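 further: NT is the 2HG producing partner of a matched IDH1 knockdown line; potency means the concentration at half of the fitted maximal effect; 0% = DMSO-treated cells and -100% = media-only wells without cells; nearly all actives have a fitted effect of over 55% in size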
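Fibrosarcoma NT cells, 750 per well in 5% FBS RPMI, were exposed to compound for 48 hours. Viability: CellTiter-Glo luminescence.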
DT40 TDP1 no CPT = qHTS for Inhibitors of human tyrosyl-DNA phosphodiesterase 1 (TDP1): qHTS in cells in absence of CPT; DT40 Tdp1-/- hTDP1 cells, no CPT, ATP luminescence, 48 h; 15% of 420,000 active; AID 686978, 2013; Potency, µM (highest dose often 46.2 µM), without a hit: at the highest dose activity change, negative = growth inhibition, usual class: inhibitors; further: potency means the concentration at half of the fitted maximal effect; nearly all actives have a fitted effect of over 55% in size
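Growth of hTDP1-complemented DT40 Tdp1-knockout cells is measured by ATP luminescence after at least 48 hr compound exposure at 37 °C, with DMSO substituting for the 20 nM CPT used in the parallel screen.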
IL1B secr inh = inflammasome signaling inhibition, IL-1 beta readout | THP-1 LPS/ATP IL-1B secretion, AlphaLISA, 16 h; stronger effect = lower value | activity change, % at 57.5 µM | 4.7% of 360,000 active | AID 743279; in the data active means activity change below about -50%; inconclusive means mostly about -30% to -49%
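THP-1 cells pretreated 1 hr with compounds (up to 57.5 uM final), then stimulated with LPS (250 ng/mL final) plus ATP (1.25 mM final); secreted IL-1B measured by AlphaLISA after 16 hr, decreased signal indicating inhibition.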
TDP1 cell CPT = DT40-hTDP1 cell growth loss with CPT. chicken DT40 Tdp1-/-;hTDP1 cells + 20 nM CPT, ATP luminescence, 48 h. Potency, µM (doses to about 46.2 µM), for the others: top-dose activity change, negative = growth inhibition, hits mostly inhibitors. 12% of 420,000 active. AID 686979; further: potency means the concentration at half of the fitted maximal effect; nearly all actives have a fitted effect of over 55% in size
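Chicken DT40 Tdp1-/- cells complemented with human TDP1, 400 cells/well, exposed to compounds plus 20 nM camptothecin for at least 48 h at 37 C; viability read as ATP content by CellTiter-Glo luminescence.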
HT1080 IDH1KD tx = toxicity to HT-1080 IDH1 knockdown cells (counter line) | HT-1080 IDH1 knockdown viability, ATP luminescence, 48 h | Potency, µM (titrated, usually from 46.1 µM), for the others: at the highest dose activity, negative = toxicity, actives largely listed as cytotoxic | 2% of 360,000 active;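 further: potency means the concentration at half of the fitted maximal effect; 0% = DMSO wells and -100% = cell-free medium wells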
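Knockdown cells (IDH1KD HT-1080) received compounds 2 h after plating at 750 cells/well and were kept 48 h at 37 °C in 5% FBS RPMI. A CellTiter-Glo luminescence read gave % activity for curve fitting.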
Starred values were filed as active, the others as inactive; ? = inconclusive; · = no result shown; [ ] = dose if it differs, or a comment. Unless noted, the call rests on the fitted dose curve; in most records, active means well fitted curve in the direction sought with a large enough effect; inconclusive means small, poorly fitted or top-dose-only effect, or another doubt; inactive means no such curve, though single readings can be large; an effect the other way counts as inactive or inconclusive. Unless noted, on the % scale 0 is the no-effect control and ±100 the full control effect.

SMILES	HT1080-NT tox	DT40 TDP1 no CPT	IL1B secr inh	TDP1 cell CPT	HT1080 IDH1KD tx
CCCn1c2ccccc2c2cnn(CC(=O)NC3CCCCC3)c(=O)c21	-9%	-30%	-9	?	0%
CCN(CC)c1ccc(NS(=O)(=O)c2ccc(OC)cc2)cc1	4%	2%	21	20%	15%
Cc1ccc(C(=O)NC(=C(Cl)Cl)S(=O)(=O)c2ccccc2)cc1	?	21µM*	-95*	?	?
Cc1ccc(NC(NC(=O)c2cccs2)C(Cl)(Cl)Cl)cc1 (configuration not stated)	-21%	?	22	?	-15%
Cc1nc(C)n(C(C)CNS(=O)(=O)c2ccc(C)c(C)c2)n1 (configuration not stated)	15%	-1%	-6	0%	9%
O=C(NC1CCN(C(=O)N2c3ccccc3Sc3ccccc32)CC1)c1ccco1	?	21µM*	-8	?	21µM*
Cc1ccc(S(=O)(=O)N(C)c2ccc(C(=O)N3CCN(Cc4ccc5c(c4)OCO5)CC3)cc2)cc1	?	21µM*	-73*	?	?
COc1ccc(C(=NNc2ccccc2C(=O)O)c2ccc(OC)cc2)cc1	-3%	-17%	-9	?	14%
CC/C(O)=C1\C(=O)CCCC1=NCc1nc2ccccc2[nH]1	-4%	-3%	11	?	-2%
O=c1/c(=C\c2ccc(O)cc2)sc2n1C(c1ccccc1)C(c1ccccc1)=NN=2 (configuration not stated)	-17%	?	-65*	?	-22%
Cc1cc(/C=C2\SC(N)=NC2=O)c(C)n1-c1ccccc1	-2%	?	-3	?	0%
CC(C)[C@H](NC(N)=O)C(=O)Nc1ccc(Oc2ccccc2)cc1	-13%	-4%	·	0%	?
Cc1ccnn1CC(=O)N/N=C/c1ccc2c(c1)OCO2	-2%	-4%	2	-26%	-7%
COc1cccc(CN(C)C(=O)c2ccc(COc3ccc(Cl)cc3)cc2)c1OC	-18%	?	?	?	-17%
COc1ccc(NC(=O)CCN2C(=O)[C@@H]3[C@H](C2=O)[C@H]2C=C[C@@H]3C2)cc1	18µM*	-15%	-18	?	?
CN(C)c1ccc(C2Nc3cccc4cccc(c34)N2)cc1	-4%	23µM*	10	?	1%
O=C(Nc1ccccc1Cl)N1CCC2(CC1)Oc1ccccc1C(=O)N2Cc1ccc(F)cc1	·	21µM*	·	?	·
COc1ccc(-c2nc(CCNC(=O)c3ccco3)cs2)cc1OC	-13%	21µM*	-9	?	0%
CCOc1ccc(CNc2ccc(N3CCCC3)cc2)cc1	3%	8.2µM*	4	9.2µM*	-29%
CCCCN(C(=O)c1ccc(-c2ccc([N+](=O)[O-])cc2)o1)c1c(N)n(CCCC)c(=O)[nH]c1=O	0%	16µM*	12	?	-5%
O=C(Nc1ccccn1)C1CCCN(c2ncnc3c2nc2n3CCCCC2)C1 (configuration not stated)	0%	15µM*	66	?	-12%
CC1Cc2cc(S(=O)(=O)N3CCCCC3)ccc2N1C(=O)C1CCC1 (configuration not stated)	-1%	?	-7	21µM*	-3%
COC(=O)Cn1cnc2c(cnn2-c2ccc(C)cc2)c1=O	8%	11%	-21	-12%	0%
COc1ccc(NC(=O)c2cc(-c3ccc(C)o3)nc3ccccc23)c(OC)c1	-26%	12µM*	-19	?	?
CCOC(=O)c1sc(NC(=O)c2ccc(OC)cc2)nc1C	15%	0%	-27	11%	21%
SMILES	HT1080-NT tox	DT40 TDP1 no CPT	IL1B secr inh	TDP1 cell CPT	HT1080 IDH1KD tx
CC1(C)CC(=O)CC2(C1)NCC(c1ccccc1)c1c2[nH]c2ccccc12 (configuration not stated)	-5%	?	-69*	?	-20%
COc1ccccc1N1CCN(C(=O)C(CC(C)C)NC(=O)C2CCCCC2)CC1 (configuration not stated)	2%	?	-15	?	0%
O=C(NCc1cccnc1)c1nn(-c2ccc(Cl)cc2)nc1CO	·	?	·	-17%	·
NC(=O)CC(NC(=O)c1cccc(Br)c1)c1ccc(NC2CCCCCCC2)c([N+](=O)[O-])c1 (configuration not stated)	12%	16µM*	0	?	1%
CC1(C(=O)NCc2cccs2)Cc2c(-c3cccc(C(F)(F)F)c3)ccnc2O1 (configuration not stated)	5.8µM*	2.9µM*	62	3.3µM*	4.6µM*
CCOC(=O)[C@]12CCC=C1N(Cc1ccc(Cl)cc1Cl)C(=O)[C@H](CC(=O)NCC13CC4CC(CC(C4)C1)C3)C2	-2%	21µM*	-10	?	-9%
COc1ccc(NC(=O)CCn2c(=O)c3cccn3c3ccccc32)c(OC)c1	2%	21µM*	0	16µM*	4%
O=C1NC[C@H](Cc2ccccc2)N(C[C@H]2CCCN2C[C@H](Cc2ccccc2)N2C[C@H](Cc3ccccc3)N(CC3CCCCCC3)C(=O)C2=O)C1=O	?	16µM*	-69*	?	?
O=S(=O)(c1ccc2ccccc2c1)N1CCN=C1SCc1cccnc1	0%	?	-26	23µM*	5%
COc1ccc(NC(=O)c2cc(-c3ccccc3)nc3c2c(C)nn3-c2ccccc2)c(OC)c1	5%	?	5	?	1%
CCOc1ccc(NS(=O)(=O)c2ccc3c(c2)oc(=O)n3C)cc1	-1%	?	5	-29%	6%
Cc1ccc(NC(=O)CN2C(=O)c3ccccc3Sc3ccc(C(=O)N4CCOCC4)cc32)c(Cl)c1	·	?	·	-14%	·
Cc1ccccc1-c1cc(C(=O)Nc2sc(C)c(C)c2C(N)=O)c2ccccc2n1	?	18µM*	-15	16µM*	?
CC1(C)Oc2ccc(C#N)cc2[C@@H](N2CCCC2=O)[C@@H]1O	1%	-4%	-3	-28%	8%
CC(C)(C)NS(=O)(=O)c1ccc(CCC(=O)NCc2ccccn2)cc1	3%	17%	42	-12%	9%
COC(=O)CSc1nc2ccc(NC(C)=O)cc2s1	9%	1%	-53*	-7%	9%
O=C(CSC1=Nc2ccccc2C2CC=NN12)Nc1ccc2c(c1)OCO2 (configuration not stated)	?	23µM*	?	7.3µM*	?
O=C1c2ccccc2NC(c2ccco2)N1/N=C/c1ccco1 (configuration not stated)	-2%	-27%	0	-26%	-3%
CC(C)(C)c1ccc(C(=O)Nc2ccc(NC(=O)c3ccc(Cl)c(Cl)c3)cc2)cc1	·	15µM*	·	12µM*	·
CN(Cc1cnn(-c2ccccc2)c1)C(=O)c1ccc(S(=O)(=O)NCc2ccco2)cc1	-4%	?	-5	-26%	-18%
CN1C(=O)C(O)(CC(=O)/C=C/c2ccco2)c2ccccc21 (configuration not stated)	0%	-16%	-4	4%	-3%
O=C(O)c1ccc(S(=O)(=O)N(Cl)Cl)cc1	·	1%	·	-1%	·
Cn1ccc2c(-c3ccc(CO)cc3)cc3c(c21)C1CCC3C1 (configuration not stated)	?	?	38	18µM*	?

Compound activity from PubChem.
